According to publication PMC4336329 (PLoS ONE, 2015):
Hit rate of the full screen: of about 310,000 compounds, about 14,000 (4.5%) showed an effect of 50% or more. The effect is printed as a negative number. The sample holds strong results, similar compounds and a random draw of the others, so the mix is not that of the screen.

target: human ether-à-go-go-related gene (hERG) potassium channel (human, UniProt Q12809); assay: primary screen, population patch clamp on CHO cells stably expressing hERG; higher = less effect of the substance
Sequence (Q12809 whole entry, looked up): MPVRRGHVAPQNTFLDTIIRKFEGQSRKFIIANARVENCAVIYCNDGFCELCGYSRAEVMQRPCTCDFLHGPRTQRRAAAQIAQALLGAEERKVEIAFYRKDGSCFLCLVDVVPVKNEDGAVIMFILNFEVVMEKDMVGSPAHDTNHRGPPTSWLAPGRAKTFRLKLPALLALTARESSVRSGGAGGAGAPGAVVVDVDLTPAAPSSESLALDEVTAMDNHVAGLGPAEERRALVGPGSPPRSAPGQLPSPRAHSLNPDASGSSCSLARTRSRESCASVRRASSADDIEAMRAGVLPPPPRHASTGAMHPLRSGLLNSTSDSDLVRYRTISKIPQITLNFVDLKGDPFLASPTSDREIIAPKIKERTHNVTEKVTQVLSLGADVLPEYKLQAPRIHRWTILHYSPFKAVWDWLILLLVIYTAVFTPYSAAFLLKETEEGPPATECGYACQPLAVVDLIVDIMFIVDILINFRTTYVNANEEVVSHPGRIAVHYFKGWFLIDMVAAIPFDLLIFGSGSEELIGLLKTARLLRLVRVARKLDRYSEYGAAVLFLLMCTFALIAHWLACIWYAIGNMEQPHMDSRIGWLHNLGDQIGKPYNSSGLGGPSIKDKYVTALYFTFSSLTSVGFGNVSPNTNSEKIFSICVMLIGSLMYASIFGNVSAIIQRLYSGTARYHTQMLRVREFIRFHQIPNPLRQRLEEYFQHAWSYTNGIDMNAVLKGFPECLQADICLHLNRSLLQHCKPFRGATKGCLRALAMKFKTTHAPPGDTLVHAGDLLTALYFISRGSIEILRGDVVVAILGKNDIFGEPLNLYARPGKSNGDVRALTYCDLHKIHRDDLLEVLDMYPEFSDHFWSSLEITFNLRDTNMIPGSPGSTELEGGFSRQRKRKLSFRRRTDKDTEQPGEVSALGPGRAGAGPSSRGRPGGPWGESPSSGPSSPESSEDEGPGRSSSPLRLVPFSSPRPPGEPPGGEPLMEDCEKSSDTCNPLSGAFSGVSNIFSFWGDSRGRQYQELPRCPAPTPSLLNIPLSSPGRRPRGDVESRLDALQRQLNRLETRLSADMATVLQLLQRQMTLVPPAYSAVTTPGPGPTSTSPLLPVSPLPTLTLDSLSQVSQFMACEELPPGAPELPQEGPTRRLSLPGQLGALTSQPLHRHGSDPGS
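Note: peak tail current of the secondary pulse compared with the same well before compound.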

In order of falling “hERG current change (%, negative = inhibition) at 10uM” value:
1. Oc1c(Br)cc(Cl)cc1C=Nc1ccc(N2CCOCC2)cc1  19.6%
2. CCc1ccc(OCC(=O)OCC(=O)c2c(N)n(C)c(=O)n(C)c2=O)cc1  10.2%
3. CN(C)S(=O)(=O)N1CCN(C(=O)c2ccc3c(c2)OCO3)CC1  10%
4. CCC(=O)c1ccc(OCC(=O)OCC(=O)c2c(N)n(C)c(=O)n(C)c2=O)cc1  5.93%
5. Cc1ccc(C(C)C)c(OCC(=O)OCC(=O)c2c(N)n(C)c(=O)n(C)c2=O)c1  3.36%
6. N#C/C(=C/c1ccc(-c2cc([N+](=O)[O-])ccc2Cl)o1)C(N)=O  1.62%
7. Cc1ccc(-c2csc(NC(=O)CSc3nc(C)cc(=O)[nH]3)n2)cc1  1.07%
8. Cc1nc2ccc(S(=O)(=O)NCC(=O)N3CCc4ccccc4C3)cc2s1  0.862%
9. CCOC(=O)c1ccc(NCc2ccncc2)cc1  -1.66%
10. N#CC(=C=[N-])c1nc2ccccc2nc1-[n+]1ccccc1  -2.11%
11. Nc1nc(SCC(=O)NCCCO)nc2sc3c(c12)CCC3  -3.17%
12. CCN1C(=O)/C(=C\C=C2/C=CC=CN2CC)SC1=S  -5.68%
13. O=C(CN1CCCCC1)N1CCc2ccccc21  -6%
14. Cc1c(C(=O)NCc2ccco2)cccc1[N+](=O)[O-]  -6.07%
15. CC(NC(=O)C1CCN(S(=O)(=O)c2ccc3c(c2)NC(=O)CO3)CC1)c1ccccc1 (centres unmarked)  -7.39%
16. Nc1nc(SCC(=O)NCCCN2CCOCC2)nc2sc3c(c12)CCC3  -9.2%
17. COc1ccccc1OCCC(=O)OCC(=O)c1c(N)n(C)c(=O)n(C)c1=O  -10.3%
18. O=C1N(CC(=O)N2CCc3ccccc32)CCN1Cc1ccc(Cl)cc1  -11.8%
19. COc1cc2c(cc1OC)CN(C(C)C(=O)N1CCc3ccccc31)CC2 (centres unmarked)  -14%
20. CC(C)Cn1c(N)c(C(=O)COC(=O)c2ccccc2F)c(=O)n(C)c1=O  -14.7%
21. Cc1ccc(S(=O)(=O)N(C)CC(=O)N2CCCc3ccccc32)cc1  -16.1%
22. O=C(c1cc(COc2ccccc2)on1)N1CCCC(OCc2cccnc2)C1 (centres unmarked)  -16.6%
23. COc1ccc(N2CCN(C(C)C(=O)N3CCc4ccccc43)CC2)cc1 (centres unmarked)  -17.7%
24. CSc1ccc(/C=C(\C#N)C(=O)NC2CCCCC2C)cc1 (centres unmarked)  -21.7%
25. COc1ccccc1OCc1cc(C(=O)N2CCCC(OCc3cccnc3)C2)no1 (centres unmarked)  -22%
26. CN(CC(=O)N1CCc2ccccc21)S(=O)(=O)c1cccs1  -22%
27. Cn1c(N)c(C(=O)COC(=O)COc2ccc(Cl)cc2)c(=O)n(C)c1=O  -23.1%
28. Cn1c(N)c(C(=O)COC(=O)COc2ccc(C#N)cc2)c(=O)n(C)c1=O  -24%
29. O=C(CN(Cc1ccco1)S(=O)(=O)c1cccs1)Nc1ccccc1C(F)(F)F  -32.8%
30. CC(C)Cn1c(N)c(C(=O)COC(=O)c2ccccc2Cl)c(=O)n(C)c1=O  -41.7%
31. O=C(c1cc(COc2ccc(F)cc2Cl)on1)N1CCCCC1c1cccnc1 (centres unmarked)  -41.8%
32. Cc1nc2ccc(S(=O)(=O)N(C)CC(=O)N3CCc4ccccc43)cc2s1  -42.5%
33. O=C(c1cc(COc2ccc(F)cc2Cl)on1)N1CCN(c2cnccn2)CC1  -46.9%
34. CN(CC(=O)N1CCc2ccccc21)S(=O)(=O)c1ccc(Cl)cc1  -51.2%
35. CC(C)Cn1c(N)c(C(=O)COC(=O)[C@H](C)NC(=O)c2ccccc2Cl)c(=O)n(C)c1=O  -53.1%
36. Cc1nc2ccc(S(=O)(=O)N(C)CC(=O)N3CCc4ccccc4C3)cc2s1  -53.2%
37. O=C(c1cc(COc2ccc(F)cc2Cl)on1)N1CCCC(OCc2cccnc2)C1 (centres unmarked)  -53.5%
38. Cc1ccc(C)c(OCCC(=O)OCC(=O)c2c(N)n(C)c(=O)n(C)c2=O)c1  -55.5%
39. Cn1c(N)c(C(=O)COC(=O)CCOc2ccc(C(C)(C)C)cc2)c(=O)n(C)c1=O  -60.6%
40. Nc1nc(SCC(=O)NCCN2CCOCC2)nc2sc3c(c12)CCC3  -65.9%
41. O=C(CN1CCN(Cc2ccc(Cl)cc2)CC1)N1CCc2ccccc21  -67.5%
42. Cn1c(N)c(C(=O)COC(=O)COc2ccc(Br)cc2)c(=O)n(C)c1=O  -72.6%
43. COc1ccc(CN2CCN(C(C)C(=O)N3CCc4ccccc43)CC2)cc1OC (centres unmarked)  -74%
44. O=C(c1cc(COc2ccc(F)cc2Cl)on1)N1CCC(OCc2cccnc2)CC1  -75.8%
